IMPase inh: membrane-permeable compound that blocks inositol monophosphatase | 120,000 tested, under 10 active | inhibition (IP1 accumulation), % at 46.1 µM | CHO-M1 cells, IP1 accumulation, HTRF TR-FRET ratio | AID 901; active means well fitted curve in the direction sought with a large enough effect in the signal ratio, not every such curve was filed as active; inconclusive means small, poorly fitted or top-dose-only effect, or a change in a side signal; inactive means no such curve, though single readings can be large or run the other way; the % refers to the signal ratio;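 further: cells stimulated with carbachol in lithium chloride buffer; higher means more IMPase inhibition seen as more IP1 and lower FRET ratio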
Target sequence (P97697 whole entry, looked up): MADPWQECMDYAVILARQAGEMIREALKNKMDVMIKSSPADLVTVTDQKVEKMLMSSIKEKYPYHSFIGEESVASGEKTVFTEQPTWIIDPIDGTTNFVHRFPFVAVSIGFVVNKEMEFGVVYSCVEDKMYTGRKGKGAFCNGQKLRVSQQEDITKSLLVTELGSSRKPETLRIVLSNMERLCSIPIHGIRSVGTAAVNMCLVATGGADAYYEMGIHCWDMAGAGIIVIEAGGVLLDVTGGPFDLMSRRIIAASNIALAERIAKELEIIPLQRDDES
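Cellular IMPase inhibition is scored as a rise in cytosolic IP1, detected by competitive TR-FRET between d2-labelled IP1 and a europium anti-IP1 antibody. M1-expressing CHO cells were stimulated with carbachol for 30 min at 37C, with lithium (50 mM LiCl) present in the buffer.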
ALDH1A1 inh: ALDH1A1 (human) enzyme inhibition | Potency, µM (titrated, usually from 75.3 µM), most hits filed as inhibitors | actives 7.3% (n = 220,000) | AID 1030 | Purified ALDH1A1, NADH fluorescence, propionaldehyde substrate; active means well fitted inhibition curve with a large enough effect, not every such curve was filed as active; inconclusive means small, poorly fitted or top-dose-only effect, or another doubt; inactive means no such curve, though single readings can be large or run the other way
HPGD inh: HPGD (human) dehydrogenase inhibition. purified HPGD, NADH fluorescence kinetic, PGE2 substrate. Potency, µM, usual class: inhibitors. actives 4.3% (n = 150,000). AID 894; active means well fitted inhibition curve with a large enough effect, not every such curve was filed as active; inconclusive means small, poorly fitted or top-dose-only effect, or another doubt; inactive means no such curve, though single readings can be large or run the other way
Target sequence (P15428 whole entry, looked up): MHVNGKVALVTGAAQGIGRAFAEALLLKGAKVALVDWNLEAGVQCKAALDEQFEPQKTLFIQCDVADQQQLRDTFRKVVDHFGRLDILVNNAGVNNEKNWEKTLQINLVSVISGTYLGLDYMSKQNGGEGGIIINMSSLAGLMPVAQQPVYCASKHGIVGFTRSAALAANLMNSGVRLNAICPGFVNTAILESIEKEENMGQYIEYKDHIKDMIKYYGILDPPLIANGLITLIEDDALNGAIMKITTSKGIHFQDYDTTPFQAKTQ
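20 nM HPGD preincubated 15 min at room temperature with compound in 50 mM Tris-HCl pH 8, 0.01% Tween 20. Started with 1 mM NAD+ and 30 uM prostaglandin E2; NADH fluorescence (360/450 nm) read 5 times over 30-s intervals, last minus first.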
IMPase Li inh: IMPase inhibition in cells with lithium potentiation; CHO-M1 cells, IP1 TR-FRET (IP-One), carbachol + lithium; Potency, µM (titrated, usually from 59.4 µM), hits mostly inhibitors; AID 1457; actives 0.35% (n = 210,000);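 further: IP1 builds up when IMPase is blocked and the TR-FRET signal falls; nearly all actives have a fitted effect of over 50% in size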
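Test compounds were applied to CHO-M1 cells previously cultured for 16–30 h at 2000 per well. A small lithium amount accompanied them; after 30 min at 37C, IP1 was quantified by TR-FRET.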
NPSR antag: neuropeptide S receptor (human) antagonism, cAMP | Q6W5P4 | CHO-NPSR cells, cAMP TR-FRET, antagonist mode | Potency, µM (top dose mostly 38.3 µM), actives largely listed as inhibitors | actives 1% (n = 220,000); further: nearly all actives have a fitted effect of over 50% in size
12-hLO inh: blocks human 12-lipoxygenase activity; Potency, µM (doses to about 57.1 µM), hits mostly inhibitors; AID 1452; P18054; actives 0.12% (n = 150,000); purified 12-hLO, xylenol orange hydroperoxide absorbance; further: nearly all actives have a fitted effect of over 55% in size
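Purified human 12hLO (150 nM), preincubated 15 min with compound, then 40 uM arachidonic acid for 30 min, room temperature, Hepes pH 7.0 with 0.01% Triton X-100. Hydroperoxide detected by ferrous iron/xylenol orange; 573/405 nm absorbance ratio gives reaction progress.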
Numbers stand for hits; 0 = inactive; ? = inconclusive; - = no result shown; [ ] = dose if it differs, or a comment. This is a sample that favours compounds with a hit; in the whole collection about 8.9% have one here. Unless noted, the call rests on the fitted dose curve; in most records, active means well fitted curve in the direction sought with a large enough effect; inconclusive means small, poorly fitted or top-dose-only effect, or another doubt; inactive means no such curve, though single readings can be large; an effect the other way counts as inactive or inconclusive.

SMILES	IMPase inh	ALDH1A1 inh	HPGD inh	IMPase Li inh	NPSR antag	12-hLO inh
O=C(NCC1COc2ccccc2O1)c1cn(Cc2ccc(F)cc2)nn1 (configuration not stated)	0	0	0	0	0	0
Cc1ccc(C2(C)NC(=O)N(CC(=O)NC(=O)NC3CCCC3)C2=O)cc1 (configuration not stated)	0	0	0	0	0	0
Clc1cccc(-c2nnc3n2CCCCC3)c1	-	0	-	0	0	-
CC1=C(C(=O)Nc2ccccc2)C(c2ccc(C)o2)n2c(s/c(=C\c3ccco3)c2=O)=N1 (configuration not stated)	?	?	0	0	13µM	0
COc1ccc(-c2nnc3ccc(SCC(=O)NCc4ccco4)nn23)cc1OC	0	0	14µM	0	?	0
COc1ccc(C(=O)Nn2cnnc2)c(OC)c1	0	0	0	0	0	0
N#Cc1sc2nc(-c3cccs3)cc(-c3ccc(Cl)cc3)c2c1N	?	0	0	10µM	0	0
COc1cccc(CNc2ccc(C)c(Cl)c2)c1	-	0	-	0	0	-
S=C1NC=NC2N=CNC12 (configuration not stated)	-	2.2µM	?	0	-	0
CC1CC(C)CN(C(=O)c2ccc(CNc3c(N4CCCC4)c(=O)c3=O)cc2)C1 (configuration not stated)	-	-	-	-	0	-
CCNc1ccc(Br)cc(C(=O)/C=C/c2c(Cl)cccc2Cl)c1=O	0	7.9µM	8.9µM	0	?	?
OCCN(CC(O)Cn1ccc2ccccc21)CC(O)Cn1ccc2ccccc21 (configuration not stated)	0	28.2µM	0	0	0	0
O=C(OCCCCN1C(=O)c2ccccc2C1=O)c1n[nH]c2ccccc12	0	0	32µM	0	0	0
COc1ccc(-n2cc(-c3ccc(Br)cc3)[nH]c2=S)cc1	-	?	-	11µM	0	-
C[C@@H](c1ccccc1)N1C(=O)[C@H]2[C@H]3[C@H](O)[C@H](O)C/C(=N/OC[C@@H](O)COCc4ccco4)[C@H]3CC[C@@H]2C1=O	-	0[13.5 µM]	-	-	-	-
COc1cccc(/C=C(/C#N)c2ccc(F)cc2)c1OCc1cccc(C(=O)O)c1	-	13µM	?	0	0	0
COc1ccc(NS(=O)(=O)c2ccc(S(=O)(=O)N3CCCC3)cc2)cc1Cl	0	12.6µM	0	0	0	0
Cc1cc(C)nc(NC2=NCC(=O)N2c2ccc(F)c(Cl)c2)n1	0	0	0	0	0	0
O=C(CCl)Nc1cccc(Oc2ccccc2)c1	-	0.282µM	-	0	0	-
Oc1c(Cl)cc(Cl)cc1CNc1ccc(Br)cn1	0	0	?	0	0	0
CCN(CC)S(=O)(=O)c1cccc(C(=O)Nc2cccnc2)c1	0	0	0	0	0	0
O=c1[nH]c(CN2CCCCC2)nc2ccccc12	0	0	0	0	0	0
O=S(=O)(c1ccc(Cl)cc1)N1CCN(S(=O)(=O)N2CCCCCC2)CC1	-	0	-	0	0	-
Cc1ccc(-c2nc(=S)c3c(n2Cc2ccco2)CCCC3)cc1	0	13µM	0	?	0	?
C/C(CCc1ccccc1)=N\NC(=O)c1ccccc1[N+](=O)[O-]	-	?	0	0	0	0
SMILES	IMPase inh	ALDH1A1 inh	HPGD inh	IMPase Li inh	NPSR antag	12-hLO inh
COc1ccc(/C=N/NC(=S)SC)cc1OC	-	10µM	-	0	?	-
CC[C@H](C)[C@H](NC(N)=O)C(=O)Nc1ccc2c(c1)OCO2	-	0	-	0	0	-
CCOC(=O)c1ccccc1OC(=O)CS(=O)c1ccccc1[N+](=O)[O-] (configuration not stated)	-	22µM	-	0	0	-
O=C(NCCCO)c1ccc(CSc2nc3ccccc3c(=O)[nH]2)cc1	-	-	-	-	0	-
CCn1c(SCC(=O)c2ccc(OC)cc2)nnc1C(C)NC(=O)c1ccc(OC)cc1 (configuration not stated)	0	12µM	0	0	0	0
O=C(CC(c1ccco1)C1CCCCC1=O)c1ccccc1 (configuration not stated)	0	?	0	0	0	0
Cc1nn(Cc2ccc(Cl)cc2)c(C)c1NC(=O)Cn1nc([N+](=O)[O-])c(Cl)c1C	0	0	0	0	0	0
COc1ccc(Nc2nnc(SCc3cc(=O)n4ccsc4n3)s2)cc1	0	14.1µM	31.6µM	0	0	0
NC(=O)c1c(NC(=O)CN2CCCC2)sc2c1CCCC2	0	17.8µM	?	0	0	0
N#CC1=C(N)C(C#N)(C#N)C(c2cccnc2)C2COCC=C12 (configuration not stated)	0	0	28µM	0	0	0
CC1(C)CC(=O)C=C(Nc2ccc(Br)cn2)C1	0	?	0	0	0	0
CC(C)Nc1nnc(SCC(=O)Nc2ccc3c(c2)C(=O)c2ccccc2C3=O)s1	-	7.9µM	0	0	0	0
O=C(Cn1c(=O)n(-c2ccccc2)c(=O)c2sccc21)N1CCCC1	0	0	0	0	0	0
Cc1ccc2sc(NC(=O)CN3C(=O)CCC3=O)nc2c1C	0	0	0	0	0	0
CCCCCCN1C(=O)C(O)=C(C(C)=O)C1c1ccccc1[N+](=O)[O-] (configuration not stated)	-	0	-	0	0	-
CCCCn1c(SCC(=O)N2CCc3ccccc32)nnc1-c1ccncc1	-	-	-	-	0	-
Cn1nnnc1SCC(=O)c1ccc(Br)s1	0	?	0	0	0	0
Cc1noc(C)c1C(=O)N1CCN(C(=O)c2sc3cc(Cl)ccc3c2Cl)CC1	0	?	0	0	0	0
O=S(=O)(NNc1ccc(Cl)nn1)c1ccc(F)cc1	-	28µM	3.5µM	0	0	0
CCOc1cc(C(=O)NCC(=O)N/N=C/c2sccc2C)cc(OCC)c1OCC	-	0	-	0	0	-
CCCNC1=C(N(C(C)=O)c2cccc(F)c2)C(=O)c2ccccc2C1=O	-	0	0	0	0	0
CN1C(c2ccc(F)cc2)=CS/C1=C(/C#N)c1nnc(N2CCOCC2)n1-c1ccccc1	-	0.794µM	0	0	0	0
O=C(NCc1ccc2c(c1)OCO2)c1cccc(F)c1	0	0	16µM	0	0[7.67 µM]	0
COC(=O)c1ccc(C2/C(=C(/O)c3ccc(OC)cc3)C(=O)C(=O)N2CC2CCCO2)cc1 (configuration not stated)	0	?	0	0	0	0
Oc1c(CN2CCc3ccccc3C2)cc(Cl)c2cccnc12	0	0	0	0	6.3µM	?
COc1ccc(-c2nc3n(c(=O)c2C#N)CCS3)cc1	-	0	-	0	0	-
O=C(Cc1ccc(Cl)cc1)Nc1ccccc1CO	0	0	0	0	0	0

Source: PubChem BioAssay (National Center for Advancing Translational Sciences (NCATS))
